Source: the supplement of paper PMC6555819

System: VDR:RXRa (NR concentration 270 nM, RXRa partner concentration 90 nM)
Test: PBM binding z-score (relative to random genomic background probes); higher = stronger binding; sequences stand for … in GC…GCGATTGACAGCGTAGAATGAAGG
Protocol: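 Protein-binding microarray (Agilent 4x180K custom design, double-stranded 60-nt probes: 5' GC cap, 34-nt variable region, 24-nt constant primer region; full probe sequence given). Purified or IVT nuclear receptor:RXRα heterodimers (3:1 NR:RXRα, mostly 270:90 nM) or homodimers were incubated for 1 h in PBS with 2% milk and no ligand, then detected with Alexa488 antibodies. Fluorescence from o1-orientation probes (~5 replicates averaged) was converted to z-scores against 500 random hg19 background probes. Variable regions are seed direct-repeat (DR0–DR5) sites, all their single-nucleotide variants and half-site ablations.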

Sequence | PBM binding z-score
CATACAGGGTCAGCTTGGCCAGAGTAGGGACGGC | 2.81
CGTCCAAGGTCAGCAGGTCAATGAAAGCGACGTG | 4.68
CCTACTGGTCCATTCAGAGGTCATTGATCATATG | 4.24
CCTCGGAGGACAGAAGGTCAGAGTTGTCCGCTTT | 1.12
CAAACTAGGTCACCGGAAGGTCAGAGTCCGCATG | 4.86
TGAGACAGGTGAAGGTAACTCAGGTACGCAGTCG | -0.109
CCTACCGGGCCAAAAAGGTCATTGATGCCGATAA | 5.13
CCTAGTTGGTCAAGGTCACACAGGCTATAGGTAC | 4.72
CTCGAAAGGTCGGTTGAGGTGAGTATCCGGATAA | 2.13
TCTGCTAGGCCAGTTGGTCAGCTAACGAGCTGCC | -0.797
TTACCAAGGTTAGCTGAGGTCGTTGATCCAACTC | 5.09
TCAGACAGGTCAAGGTAACTCAGGTACGCAGTCG | 3.09
ACAGACAGGTGAGTGAAGGTACCTCAGCTGGACG | -0.805
TCTATTAGTTGAAGGGCAACCGGCGAGTCCGTTT | 0.946
CGAACTTGGTCAGAACAGGACAGTGAAGGATGAT | -0.145
TCTGCTAGGTCAACGATGGTCAGCTATTCTGCTA | 1.71
CCTACTGGGCCAGAGGTCATTGATTCCAATGCTC | 4.47
GCTGCTAGGTCAGGTTGGACAGCTAACGGGTACG | 0.304
CCTGCTAGGTGATGGTCAGCTAATCTACAGTATG | -0.759
CCTACTGGGCCACGAAAGTTCATTGATTCAGTGA | 3.51

Sequence | PBM binding z-score
GGAACGAGGGCAAACTTGATAGCATCTGTCGACG | 1.42
CTTACTGGGCCAAAAAGGTCATTGATGCCGATAA | 4.92
CCAAGCAGGCCAATCTGGGTCACTCAAGGCTTGA | 0.733
CGTCAAAGTTCAACTAAGGTATCGTAAAGCACGC | 4.28
CCTACTGGGCCATCAGGTTATTGATATCAACGTT | 0.0822
TCTTGTAGATCAATAGGAGGTTAAGAAAGATCGA | 0.721
AATACAGGGTCACTAGGCAAGAGTAGGTACGAAT | 3.97
TCGATTAGTTGATTAGGGCAACCGAAACAGCGGA | 0.219
ATACGTAGGTTAAGGGTCATTCAGGTTGGTTCGC | 5.82
TCGAGTAAGTTAGGGGCATTCAGAATGGCGTCGA | 0.425
AGAACGAGGGCACGCTGAGTAGATAGCAGAGTAG | 0.928
CCTAGCAGGCCAATCTGGGTCACTGAAGGCTTGA | 0.552
TCAAGTTGGTCAAAGGTCACACACTCGAAATGCG | 5.58
CGTCCAAGGTCAAGGCTAGGTCAGTGAAAGCATT | 5.06
GCTAGCAGGCCATTTGGGTCACCCAATGACGGGC | 1.07
ATATGTAGGTTAGATCCGGGTCATTCAGGCTATG | 3.5
CAAACTAGGTCAAGGTCAACGTCGGTTTGTGCCA | 5.02
TAGCCTAGGTCAGATCGGGCCAGTATTCGCTATA | 0.465
TTACCAAGGTTAAGGTCGTTGATCCCTCTGTAGA | 3.3
TCTTGTAGATCAGCAGGATAAGAAAGCTGGCCAA | -0.113
